The campaign covered roughly 320,000 compounds. About 2,100 (0.66%) were called active. Roughly 53% stayed inconclusive and do not appear here. Calls come from the whole dose curve; as a rule, active = well fitted inhibition curve with a large enough effect in the signal ratio, with a control signal flat (not every such curve was filed as active); inconclusive = small, poorly fitted or top-dose-only effect, or effect the other way, or a change in a side signal; inactive = flat fitted curve, though single readings scatter; the % refers to the signal ratio. Shown is part of a subset that was picked to be rich in actives.
assay: qHTS Assay for Lipid Storage Modulators in Drosophila S3 Cells; settings: BODIPY lipid droplet fluorescence, 18-24 h, cells fed with added oleic acid; cell number change: measured here: cell count max response; series mostly up to 46.1 µM; lipid storage change, negative = inhibition: at the top concentration;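 for cell number change: cells counted by Cell Tracker Red CMTPX staining in the red channel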; for lipid storage change, negative = inhibition: % is set by controls: 0 for no effect and ±100 for the full control effect
Summary of the method: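 Drosophila S3 cells loaded with oleic acid (400 uM, as added) and compounds at several concentrations; lipid droplets imaged by 488-nm laser-scanning cytometry, 500–530 nm intensity and object ratio to cell channel. Percent activity normalized to 20 uM Triacsin C.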
Potency is the fitted concentration of half-maximal effect.

Row | Structure (SMILES) | lipid storage change, negative = inhibition | cell number change [%] | outcome | Potency
1 | CN(C)c1ccc(/C=N/NC(=O)c2ccnn2C)cc1 | – | -10.8 | inactive | –
2 | COC(=O)c1ccc2c(c1)C(C)(C)C(/C=C/c1ccc(O)cc1)=[N+]2C | – | 1 | – | 5.17 µM (active)
3 | COCCOC(=O)/C(C#N)=C/c1cn(Cc2ccccc2)nc1-c1cccnc1 | – | -16.4 | inactive | –
4 | CC(C)n1c(SCC(=O)N2CCCCC2)nc2c1c(=O)n(C)c(=O)n2C | – | -23 | – | 0.116 µM (active)
5 | O=C1Nc2ccccc2C1(O)Cc1ccncc1 (centres undefined) | – | 1.32 | – | 13 µM (active)
6 | O=C(NC1CCCC1)C(c1ccccc1)N(Cc1cccnc1)C(=O)Cc1cccs1 (centres undefined) | 17.7% (inactive) | -1.03 | – | –
7 | COc1ccccc1C(=O)Nc1ccc(C(=O)N2CCCCC2)cc1 | -8.52% (inactive) | -10.6 | – | –
8 | CCOC(=O)c1nc(Nc2ccc(C(C)=O)cc2)c2ccccc2n1 | -4.14% (inactive) | -13.6 | – | –
9 | CN(C)C(=O)Cn1cc(S(=O)(=O)Cc2ccccc2)c2ccccc21 | – | -2.09 | – | 0.651 µM (active)
10 | O=C(CSc1ccc(Cl)cc1)NCc1ccncc1 | 2.06% (inactive) | 8.1 | – | –
11 | O=C(COC(=O)c1ccc(Br)o1)NCCc1ccccc1 | -3.74% (inactive) | 14.1 | – | –
12 | Cc1ccc(C(CNS(=O)(=O)c2ccccc2)N2CCN(C)CC2)cc1 (centres undefined) | – | – | inactive [at 0.0737 µM] | –
13 | Cc1ccc(C(=O)Nc2ccc(C(=O)N3CCCCC3)cc2)o1 | – | – | inactive | –
14 | CCn1c2ccccc2c2nc3cc(C(=O)O)ccc3nc21 | – | -24.2 | – | 0.58 µM (active)
15 | O=C(Nc1ccc(S(=O)(=O)N2CCCC2)cc1)c1ccc(CN2CCOCC2)cc1 | -12.9% (inactive) | 0.801 | – | –
16 | Nn1c(SCC(=O)Nc2ccccc2)nnc1-c1cccnc1 | – | – | inactive | –
17 | CC(c1ccc(O)cc1)(c1ccc(O)cc1)c1ccc(CCBr)cc1 | -11.7% (inactive) | -16 | – | –
18 | Cc1ccc(NC(=S)N(CCN2CCOCC2)Cc2ccccc2F)cc1 | 5.28% (inactive) | -12.7 | – | –
19 | CCC(C)NCCOCCSc1ccc(Cl)cc1 (centres undefined) | 0.747% (inactive) | 14.1 | – | –
20 | COc1ccc(OCCCCOc2ccccc2Cl)cc1 | -0.0266% (inactive) | 0.395 | – | –
21 | O=C1CN(S(=O)(=O)c2ccccc2)CCN1S(=O)(=O)c1ccccc1 | -1.23% (inactive) | -1.6 | – | –
22 | CCC(C)[C@@H](N)C(=O)N/N=C/c1cccc2nccnc12 (some centres undefined) | -5.79% (inactive) | -7.62 | – | –
23 | C/C(CC(=O)Nc1cccc(C(F)(F)F)c1)=N\NC(=O)c1ccncc1 | – | -7.89 | – | 4.61 µM (active)
24 | C=CCN(Cc1nc(-c2ccccc2)no1)C(=O)c1ccoc1C | -4.28% (inactive) | 33.5 | – | –
25 | Cn1cc([N+](=O)[O-])c(C(=O)Nc2ccc(Br)cn2)n1 | 1.79% (inactive) | – | – | –
26 | CN(C)CCC1CCN(c2cc(C#N)c(C#N)cc2[N+](=O)[O-])CC1 | 16.4% (inactive) | -1.99 | – | –

Row | Structure (SMILES) | lipid storage change, negative = inhibition | cell number change [%] | outcome | Potency
27 | O=C(CCn1c(=O)[nH]c2ccsc2c1=O)N1CCN(Cc2ccc3c(c2)OCO3)CC1 | -1.99% (inactive) | – | – | –
28 | Cc1ccc(S(=O)(=O)N2CCC(C(=O)OCC(=O)N3CC(=O)Nc4ccccc43)CC2)cc1 | -0.226% (inactive) | 8.87 | – | –
29 | COc1ccc(OCCCC(=O)Nc2cc([N+](=O)[O-])ccc2C)cc1 | – | -3.49 | – | 14.6 µM (active)
30 | CC(C)(C)[C@H]1CCC(=O)N([C@H](CN=[N+]=[N-])Cc2ccccc2)CC1 | 1.61% (inactive) | 22 | – | –
31 | COCCn1c(Cc2ccccc2)nnc1SCC(=O)N1CCCC1=O | 10.9% (inactive) | 2.89 | – | –
32 | Cc1ccc(C(C)C)c(OCC(=O)NNC(=O)C(C(C)C)N2C(=O)c3ccccc3C2=O)c1 (centres undefined) | – | -20.9 | – | 16.4 µM (active)
33 | Cc1ccccc1NS(=O)(=O)c1ccc(C)c(C(=O)N2CCOCC2)c1 | – | 1.29 | inactive | –
34 | O=C1/C(=C/c2cccs2)Cc2ccccc21 | 2.15% (inactive) | 20.5 | – | –
35 | CC(=O)Cn1c(C(F)(F)F)nc2ccccc21 | -2.72% (inactive) | -7.24 | – | –
36 | CCS(=O)(=O)c1nc(S(=O)(=O)c2ccc(C)cc2)c(NCCN2CCOCC2)s1 | -20.7% (inactive) | – | – | –
37 | CCCCC(CC)C(=O)Nc1ccc(Nc2ccccc2)cc1 (centres undefined) | 25% (inactive) | -8.16 | – | –
38 | Cc1ccc(S(=O)(=O)NCC(=O)NCC(=O)N2CCC(C)CC2)cc1 | – | 27.4 | inactive | –
39 | CCOc1ccc(CCNC(=O)CCn2cccc2)cc1OCC | 11.2% (inactive) | 0.009 | – | –
40 | Cc1cc(C)cc(C(=O)/C=C2\NC(=O)CS2)c1 | – | – | inactive | –
41 | O=C(c1ccc(NS(=O)(=O)c2cccc([N+](=O)[O-])c2)cc1)N1CCN(C(=O)c2ccco2)CC1 | – | 1.34 | – | 9.2 µM (active)
42 | O=C(CCCCCn1c(=S)[nH]c2ccc(N3CCOCC3)cc2c1=O)NCCc1ccccc1 | -1.13% (inactive) | -6.4 | – | –
43 | CCOC(=O)N1CCN(Cc2nnc(-c3ccccc3C)o2)CC1 | – | 3.5 | inactive | –
44 | CC1(C)Cc2c(cnn2-c2ccccc2)C(NC(=O)C2(C(N)=O)CC2)C1 (centres undefined) | -9.11% (inactive) | 8.69 | – | –
45 | CC(=O)NS(=O)(=O)c1ccc(NC(=O)c2cc(-c3ccc(C)cc3)nc3ccccc23)cc1 | – | 13.2 | inactive | –
46 | O=C(OCc1cc(Cl)ccc1OC(F)F)c1cncc(Br)c1 | – | – | inactive | –
47 | COc1ccc(C)cc1S(=O)(=O)N(CC(=O)Nc1cccc([N+](=O)[O-])c1)c1cc(C)cc(C)c1 | – | – | inactive | –
48 | Cc1ccc(-c2csc(NC(=O)C3=COCCO3)n2)cc1 | 12.5% (inactive) | -0.453 | – | –
49 | c1ccc(CNc2ncnc3sccc23)cc1 | – | -15.5 | – | 16.4 µM (active)
50 | Cc1cc(-c2ccc(Cl)cc2Cl)c(C#N)c(=O)[nH]1 | – | – | inactive | –
51 | CC1Cc2ccccc2N1C(=O)CNCCCN(C)C (centres undefined) | – | -0.87 | – | 20.6 µM (active)
52 | O=S(=O)(Nc1ccc(OC(F)F)cc1)c1ccc(-c2ccon2)s1 | – | -0.692 | inactive | –
